Screening data from PubChem BioAssay.
DT40 TDP1 no CPT: qHTS for Inhibitors of human tyrosyl-DNA phosphodiesterase 1 (TDP1): qHTS in cells in absence of CPT | DT40 Tdp1-/- hTDP1 cells, no CPT, ATP luminescence, 48 h | AID 686978, 2013 | Potency, µM (series often up to 46.2 µM), hits mostly inhibitors | 420,000 tested, 15% active; further: nearly all actives have a fitted effect of over 55% in size
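Growth of hTDP1-complemented DT40 Tdp1-knockout cells is measured by ATP luminescence after at least 48 hr compound exposure at 37 °C, with DMSO substituting for the 20 nM CPT used in the parallel screen.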
HT1080 IDH1KD tx: kills HT-1080 cells with IDH1 knockdown. Potency, µM (doses to about 46.1 µM), hits mostly cytotoxic. HT-1080 IDH1 knockdown viability, ATP luminescence, 48 h. 360,000 tested, 2% active
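Knockdown cells (IDH1KD HT-1080) received compounds 2 h after plating at 750 cells/well and were kept 48 h at 37 °C in 5% FBS RPMI. A CellTiter-Glo luminescence read gave % activity for curve fitting.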
IL1B secr inh: blocks inflammasome-driven IL-1 beta release; THP-1 LPS/ATP IL-1B secretion, AlphaLISA, 16 h; stronger effect = lower value; 360,000 tested, 4.7% active; activity change, % at 57.5 µM; in the data active means activity change below about -50%; inconclusive means mostly about -30% to -49%
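THP-1 cells pretreated 1 hr with compounds (up to 57.5 uM final), then stimulated with LPS (250 ng/mL final) plus ATP (1.25 mM final); secreted IL-1B measured by AlphaLISA after 16 hr, decreased signal indicating inhibition.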
TDP1 cell CPT: DT40-hTDP1 cell growth loss with CPT | chicken DT40 Tdp1-/-;hTDP1 cells + 20 nM CPT, ATP luminescence, 48 h | Potency, µM (highest dose often 46.2 µM), hits mostly inhibitors | 420,000 tested, 12% active | AID 686979; further: nearly all actives have a fitted effect of over 55% in size
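Chicken DT40 Tdp1-/- cells complemented with human TDP1, 400 cells/well, exposed to compounds plus 20 nM camptothecin for at least 48 h at 37 C; viability read as ATP content by CellTiter-Glo luminescence.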
HT1080NT lethal: kills 2HG-producing HT-1080-NT fibrosarcoma cells. HT-1080-NT fibrosarcoma viability, CellTiter-Glo ATP luminescence, 48 h. Potency, µM (series often up to 46.1 µM), actives largely listed as cytotoxic. 360,000 tested, 1.6% active. AID 686970;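 further: NT is the 2HG producing partner of a matched IDH1 knockdown line; nearly all actives have a fitted effect of over 55% in size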
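Viability of the 2HG-overproducing fibrosarcoma line after 48 hours of compound exposure at 37 degrees C was determined by luminescence with CellTiter-Glo, and concentration-effect curves were then fitted and categorized.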
A number is an active result; . = inactive; ? = inconclusive; / = not tested or not shown. In the library only some 19% were active in any assay of this set; here they are far more common. Unless noted, the call rests on the fitted dose curve; in most records, active means well fitted curve in the direction sought with a large enough effect; inconclusive means small, poorly fitted or top-dose-only effect, or another doubt; inactive means no such curve, though single readings can be large; an effect the other way counts as inactive or inconclusive.

SMILES	DT40 TDP1 no CPT	HT1080 IDH1KD tx	IL1B secr inh	TDP1 cell CPT	HT1080NT lethal
COc1ccc(C2=CC(=O)C[C@H](c3ccc(Cl)cc3)C2)cc1	?	?	.	16.4µM	?
Nc1nonc1-n1nnc(C(=O)N/N=C/c2ccccc2)c1CN1CCc2ccccc21	?	.	.	?	.
COc1cccc(-c2cnc3c(NC(C)=O)cc(-c4ccc(OC)c(OC)c4)cn23)c1	15µM	?	?	10µM	?
CCOc1nc2ccccc2nc1C	.	.	.	.	.
O=C(Cc1cccc(C(F)(F)F)c1)Nc1cc(S(=O)(=O)N2CCOCC2)ccc1N1CCCC1	?	.	.	?	.
O=C(NCCOC12CC3CC(CC(C3)C1)C2)c1cccc(Br)c1	?	?	.	?	.
CCOC(=O)N1CCN(C(=O)C[C@@H]2C[C@@]3(C(=O)OC)CCCCC=C3N(Cc3cccc4ccccc34)C2=O)CC1	21µM	.	.	?	.
O=C(CSC(=S)N1CCCC1)NCC(=O)Nc1ccc(F)c(F)c1	.	.	.	.	.
COc1ccc(C2NC(=S)NC(O)(C(F)(F)F)C2C(=O)c2cccs2)cc1 (centres undefined)	.	.	.	.	.
CCOC(=O)c1ccc(CN(Cc2ccc(F)cc2)S(=O)(=O)c2ccc(F)cc2)cc1	?	/	/	.	/
CN(C)CCCN(C(=O)c1ccc2c(c1)CCCC2)c1nc2cc3c(cc2s1)OCO3	?	?	-86	?	18µM
Cc1onc(-c2ccccc2Cl)c1C(=O)N1CCN(C/C=C/c2ccccc2)CC1	10µM	.	-51.9	?	.
Cc1ccc(/C=C2\CCCC3=C2NC(=S)NC3c2ccc(C)cc2)cc1 (centres undefined)	?	.	.	.	.
CCC(=O)Nc1ccc(F)c(Cl)c1	.	.	.	.	.
Cc1cccc(-c2nc(CSc3nncn4c3cc3sccc34)c(C)o2)c1	?	/	/	.	/
COc1ccc(-c2coc3c(C(=O)Nc4cccnc4)cccc23)c(C)c1	8.2µM	?	.	18µM	?
COc1ccccc1NC(=O)c1cc(-c2ccc(OC)c(OC)c2)nc2ccccc12	9.2µM	.	.	16.4µM	.
N#Cc1ccc(OCC(=O)NNC(=S)NC(=O)C2CC2)cc1	20.6µM	.	.	?	.
S=C1SC2(CCCCCC2)NC2=C1CCCCC2	13µM	.	.	?	.
O=C1CCC(=O)N1CO	.	/	/	.	/
COC(=O)c1cc2oc(C)cc2n1CC(=O)Nc1ccc(C)cc1C	.	/	/	.	/
COc1ccc(C(=O)NC(=S)NNC(=O)COc2ccccc2)cc1	?	?	.	14.6µM	?
Cc1cc(C)nc(N2CCC(C(=O)Nc3ccc4c(c3)OCO4)CC2)n1	9.2µM	.	.	8.2µM	.
O=[N+]([O-])c1nn(-c2ccc3c(c2)OCCO3)n(O)c1=NCCCO	21µM	.	.	15µM	.
O=C(Cn1ncc(Cl)c(Cl)c1=O)N1CCN(S(=O)(=O)c2ccc3ccccc3c2)CC1	4.6µM	3.7µM	-103	2.9µM	2.6µM
SMILES	DT40 TDP1 no CPT	HT1080 IDH1KD tx	IL1B secr inh	TDP1 cell CPT	HT1080NT lethal
Cc1ccc(C(=O)Nc2nnc(S(=O)(=O)N3CCc4ccccc43)s2)cc1	.	/	/	.	/
COc1ccccc1Nc1nc(-c2ccccc2)nc2ccccc12	?	.	.	?	.
CCOc1cc(/C=C(/C#N)c2nc3ccccc3[nH]2)ccc1OCc1ccc(C(=O)O)o1	?	.	.	.	.
Cc1cccc(N2CCN(C(=O)C3CCN(c4ncnc5c4nc4n5CCCCC4)CC3)CC2)c1C	18µM	.	.	18µM	.
COc1ccc(CCN(C)C/C=C/c2ccccc2[N+](=O)[O-])cc1OC	?	.	?	?	.
COc1cccc(-c2nn(C)c3sc(C(=O)NCc4ccc5c(c4)OCO5)cc23)c1	?	.	.	13µM	.
CCC(C)NS(=O)(=O)c1cc2c3c(c1)CCN3C(=O)CC2 (centres undefined)	.	.	.	.	.
CC/C(=N/N=C(/CC)c1ccc(O)cc1)c1ccc(O)cc1	8.2µM	.	.	15µM	.
COC(=O)c1cccc(OCCCN2CCC(C(O)(c3ccccc3)c3ccccc3)CC2)c1	?	16µM	.	?	?
COc1ccc(-c2noc(CCC(=O)NCCc3ccccc3)n2)cc1	?	.	.	.	.
CCOC(=O)N1CCc2c(sc(NCc3ccc(OC)c(OC)c3OC)c2C(=O)Nc2ccc(OC)cc2OC)C1	16µM	/	/	?	/
COc1ccc2cc(C(=O)/C=C/c3cc(OC)c(O)c(OC)c3)ccc2c1	9.2µM	16.4µM	-98.3	10.3µM	20.6µM
CN1C(=O)CC(N2CCN(c3ccc(Cl)c(Cl)c3)CC2)C1=O (centres undefined)	?	.	.	?	.
O=C1Nc2ccccc2/C1=N\c1sc2c(c1C(=O)Nc1ccccc1)CCCC2	.	.	.	.	.
O=C(Nc1ccncc1)C1CCN(S(=O)(=O)c2cccc(C(F)(F)F)c2)CC1	?	.	.	?	.
Cc1ccc(CNC(=O)C2CCCN(c3nn4c(=O)cc(C)nc4s3)C2)cc1 (centres undefined)	?	.	.	.	.
CCCCCc1ccc(OCCCC[n+]2cccc(C)c2)c(CCCCC)c1	1.2µM	4.1µM	-96	2.3µM	4.1µM
C=C1CC[C@@H]2[C@](C)(CCC[C@@]2(C)/C=C/[C@@H](O)C(C)(C)O)[C@H]1CC(=O)NCCS(=O)(=O)O	.	.	.	.	.
Cc1ccc(C(c2nnnn2C2CCCCC2)N(C)C2CCCCC2)cc1 (centres undefined)	23µM	.	.	23µM	.
Cc1nc2oc3c(NCc4ccccc4)ncnc3c2c2c1COC(C)(C)C2	18µM	.	?	?	.
CC(C)CSc1nnc2c3ccccc3n(C)c2n1	?	.	.	.	.
CC(C)CCNC(=O)Nc1ccc2c(c1)N(Cc1ccccc1)C(=O)c1ccccc1S2	?	/	/	18µM	/
CN(c1ccc(F)cc1)S(=O)(=O)N1CCCC(C(=O)NCCc2ccccc2)C1 (centres undefined)	?	/	/	20.6µM	/
COc1ccc(CNC(=O)COC(=O)CO/N=C(\C)c2ccc3c(c2)OCO3)cc1	.	.	.	.	.
Cc1ccc(N(Cc2ccccc2)C(=O)c2cccc(S(=O)(=O)N3CCOCC3)c2)cc1	21µM	.	.	?	.
CCOc1ccc(NC(=O)c2sc3nc(-c4ccc(OC)cc4)cn3c2C)cc1	7.31µM	/	/	16.4µM	/
CCOC(=O)c1cc(-c2ccccc2)n(CCC(=O)Nc2ccc(C(F)(F)F)cc2)c1C	7.3µM	/	/	7.3µM	/
Cc1ccc(C)c(N2CCN(S(=O)(=O)c3ccc4c(c3)C(C)(C)C(=O)N4C)CC2)c1	23µM	.	.	?	.
